# Activity calls are given as the source filed them.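 Rule for the calls: active = z-score of at least 1.8 in each of two replicates, scored against plate mean and spread of sample wells; inactive = the rest.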
# Test: galactose survival enhancers in mitochondrial complex I cybrids – cell-based, galactose medium, ATP luminescence, primary screen (AID 1645843);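 note: positive z means more ATP and so rescue of galactose-driven cybrid death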
# Conditions: complex I mutant cybrid cells, 72 h, hits give high values
row,SMILES,z-score
1,COc1cccc(C(=O)N2CCC(n3cc(-c4ccccn4)nn3)CC2)c1,0.785 (inactive)
2,Cc1nsc(NC(=O)N2CCCCC2c2ccc(F)cc2)n1 (stereo not given),-0.445 (inactive)
3,Cc1ccc(CC(=O)Nc2ccnn2C2CCCCC2)cc1F,0.325 (inactive)
4,CC(C)c1ncc(-c2cc(C(=O)N(C)C(C)C)c3ccc(F)cc3n2)cn1,-0.51 (inactive)
5,CC(C)N(C)C(=O)c1cc(-c2cnc(C(C)(C)C)nc2)nc2cc(F)ccc12,-0.525 (inactive)
6,O=c1c2cccc(C(F)(F)F)c2ncn1Cc1ccc(Cl)s1,-0.515 (inactive)
7,CCCCC(CC)CN1CCc2[nH]nc(C3CC3)c2C1 (stereo not given),-0.03 (inactive)
8,NCCCNC1CCN(c2ccc(-c3cccc(F)c3)cc2)CC1,-1.31 (inactive)
9,CN(C)C(=O)c1cccnc1-c1ccc2ncccc2c1,-0.545 (inactive)
10,CCC1(CC)CC1C(=O)N1CCC(n2cc(C3CCCCC3)nn2)CC1 (stereo not given),0.07 (inactive)

# — PubChem BioAssay
